Source: PubChem BioAssay AID1159580 (chemical genetic matrix, 2015)
Values joined by “and” are separate entries in the source; they are usually repeats but may differ in a detail not shown here. Equal entries are not always repeated. Among all 5,500 compounds or so, about 2,000 (36%) were called active. Inconclusive results (about 18%) are left out. No stated cut-off is given here; in the data, active means normalized growth mostly below about 0.91 (no sharp cut-off); inconclusive means no clear call, values can overlap the other calls; inactive means mostly above about 0.92. The list shows a part of the results.

Test: chemical genetic growth profiling, strain panel (AID 1159580);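 further: tested at 20 µM; growth read once vehicle control cultures reached saturation at 30 °C; 1 = growth at the plate median or of vehicle wells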
Settings: S. cerevisiae deletion strains, growth OD

Measured: normalized growth

CN(C)CCCN1c2ccccc2CCc2ccc(Cl)cc21
inactive: locus YAL013W, strain DEP1, stronger effect = lower value 0.92 and 0.962 | locus YAL030W, strain snc1, stronger effect = lower value 1 | locus YAL040C, strain CLN3, stronger effect = lower value 1.02 | locus YBL061C, strain skt5, stronger effect = lower value 1.01 | locus YBR009C, strain hhf1, stronger effect = lower value 0.944 | locus YBR023C, strain chs3, stronger effect = lower value 1.01 | locus YBR171W, strain sec66, stronger effect = lower value 0.99 | locus YBR229C, strain ROT2, stronger effect = lower value 0.975 | locus YBR231C, strain swc5, stronger effect = lower value 1.01 | locus YBR279W, strain paf1, stronger effect = lower value 0.996 | locus YCL011C, strain gbp2, stronger effect = lower value 0.984 | locus YCL016C, strain dcc1, stronger effect = lower value 0.994 | locus YCL029C, strain bik1, stronger effect = lower value 1 | locus YCL061C, strain MRC1 (second series), stronger effect = lower value 0.999 | locus YCL061C, strain MRC1, stronger effect = lower value 1 | locus YCL069W, strain vba3, stronger effect = lower value 1 | locus YCR088W, strain abp1, stronger effect = lower value 1 | locus YDL005C, strain med2, stronger effect = lower value 1.03 | locus YDL040C, strain nat1, stronger effect = lower value 0.998 | locus YDL101C, strain DUN1, stronger effect = lower value 0.977 | locus YDL185W, strain tfp1, stronger effect = lower value 0.984 | locus YDL192W, strain arf1, stronger effect = lower value 0.933 | locus YDR001C, strain nth1, stronger effect = lower value 1.01 | locus YDR069C, strain doa4, stronger effect = lower value 0.919 | locus YDR101C, strain arx1, stronger effect = lower value 1 | locus YDR150W, strain NUM1, stronger effect = lower value 1.01 | locus YDR159W, strain sac3, stronger effect = lower value 1.04 | locus YDR195W, strain ref2 1.07 | locus YDR297W, strain sur2, stronger effect = lower value 1.01 | locus YDR318W, strain mcm21, stronger effect = lower value 0.978 | locus YDR334W, strain swr1, stronger effect = lower value 1.01 | locus YDR335W, strain msn5, stronger effect = lower value 1 | locus YDR392W, strain spt3, stronger effect = lower value 0.93 | locus YDR502C, strain sam2, stronger effect = lower value 0.963 | locus YEL003W, strain gim4, stronger effect = lower value 0.984 | locus YEL037C, strain rad23, stronger effect = lower value 1 | locus YEL061C, strain CIN8 (second series), stronger effect = lower value 1.01 | locus YEL061C, strain CIN8, stronger effect = lower value 0.99 | locus YER002W, strain NOP16, stronger effect = lower value 1.08 | locus YER015W, strain faa2, stronger effect = lower value 0.972 | locus YER016W, strain bim1, stronger effect = lower value 1 | locus YER110C, stronger effect = lower value 0.999 | locus YER111C, strain swi4, stronger effect = lower value 0.994 | locus YER155C, strain BEM2 (second series), stronger effect = lower value 1.01 | locus YER155C, strain BEM2, stronger effect = lower value 1 | locus YER167W, strain BCK2, stronger effect = lower value 0.952 | locus YGL078C, strain dbp3, stronger effect = lower value 0.989 | locus YGL086W, strain mad1, stronger effect = lower value 0.967 | locus YGL167C, strain pmr1, stronger effect = lower value 1 | locus YGL173C, strain kem1, stronger effect = lower value 0.967 | locus YGL227W, strain vid30, stronger effect = lower value 0.993 | locus YGL240W, strain doc1, stronger effect = lower value 1 | locus YGL248W, strain PDE1, stronger effect = lower value 0.917 | locus YGL253W, strain hxk2, stronger effect = lower value 0.971 | locus YHR013C, strain ard1, stronger effect = lower value 0.852 | locus YHR079C, strain IRE1 (second series), stronger effect = lower value 0.992 | locus YHR079C, strain IRE1, stronger effect = lower value 0.981 | locus YHR094C, strain hxt1, stronger effect = lower value 0.993 | locus YHR129C, strain ARP1, stronger effect = lower value 0.986 | locus YHR142W, strain chs7, stronger effect = lower value 0.977 | locus YHR200W, strain rpn10, stronger effect = lower value 0.998 | locus YIL073C, strain SPO22, stronger effect = lower value 0.79 | locus YIL125W, strain kgd1, stronger effect = lower value 0.993 | locus YIR030C, strain dcg1, stronger effect = lower value 0.995 | locus YJL092W, strain hpr5, stronger effect = lower value 1.01 | locus YJL095W, strain BCK1 (second series), stronger effect = lower value 0.997 | locus YJL115W, strain asf1, stronger effect = lower value 0.997 | locus YJL129C, strain trk1, stronger effect = lower value 1.02 | locus YJL134W, strain LCB3, stronger effect = lower value 0.991 | locus YJL154C, strain vps35, stronger effect = lower value 1 | locus YJL164C, strain tpk1, stronger effect = lower value 0.993 | locus YJL166W, strain qcr8, stronger effect = lower value 0.957 | locus YJL168C, strain set2, stronger effect = lower value 0.993 | locus YJL187C, strain SWE1 (second series), stronger effect = lower value 0.887 | locus YJL187C, strain SWE1, stronger effect = lower value 1 | locus YJR043C, strain POL32, stronger effect = lower value 1.01
0.876 (active) and 1 (inactive): locus YHR030C, strain SLT2, stronger effect = lower value
active: locus YAL021C, strain ccr4, stronger effect = lower value 0.899 | locus YAL026C, strain drs2, stronger effect = lower value 0.77 | locus YBR021W, strain FUR4, stronger effect = lower value 0.561 | locus YDL035C, strain GPR1, stronger effect = lower value 0.824 | locus YDL074C, strain BRE1, stronger effect = lower value 0.674 | locus YDL134C, strain PPH21, stronger effect = lower value 0.812 | locus YDR137W, strain rgp1, stronger effect = lower value 1.21 [resistant] | locus YDR162C, strain NBP2, stronger effect = lower value 0.725 | locus YDR388W, stronger effect = lower value 0.825 | locus YFR010W, strain ubp6, stronger effect = lower value 0.882 | locus YGR135W, strain pre9, stronger effect = lower value 0.784 | locus YGR252W, strain gcn5, stronger effect = lower value 0.527 | locus YHR027C, strain rpn1, stronger effect = lower value 0.915 | locus YIL066C, strain RNR3, stronger effect = lower value 0.836
0.696 (active) and 0.99 (inactive): locus YJL095W, strain BCK1, stronger effect = lower value
